Source: PubChem BioAssay (Tox21)
Where “and” joins values, the source holds several entries; their conditions need not be identical. Equal entries are not always repeated. Results filed as inconclusive are left out. Where a call stands in place of a potency, no number is given. The source holds several records for some structures; these can differ, active in one and inactive in another. Calls of active or inactive are those of the source. Unless noted, calls follow the shape of the dose curve; as a rule, active = well fitted curve in the direction sought with a large enough effect in the repeat runs; inconclusive = weak or mixed curves; inactive = no such curve, though single readings can be large; an effect the other way counts as inactive or inconclusive.

Legend:
[1] = qHTS assay to identify small molecule agonists of the peroxisome proliferator-activated receptor delta (PPARd) signaling pathway - cell viability counter screen (AID 743211); conditions: PPARd-bla HEK293H viability, CellTiter-Glo luminescence, 17 h; series mostly up to 62.6 µM; also: nearly all actives have a fitted effect of over 55% in size; also: potency is read from the fitted curve at half-maximal effect
In short: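 PPARd-bla HEK293H cells (3000/well) were pre-incubated 5 h at 37 C, then exposed to compound for 17 h at 37 C. After 2 h with LiveBLAzer substrate, CellTiter-Glo was added to the same wells; luminescence read after 30 min at room temperature.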

[2] = qHTS assay to identify small molecule antagonists of the peroxisome proliferator-activated receptor delta (PPARd) signaling pathway - cell viability counter screen (AID 743213); conditions: PPARd-bla HEK293H viability, CellTiter-Glo luminescence, 17 h; series mostly up to 62 µM; also: nearly all actives have a fitted effect of over 50% in size; also: potency is read from the fitted curve at half-maximal effect
In short: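 HEK293H PPARd UAS-bla cells, 5 h pre-incubation, compound + L165041 300 nM final, 17 h 37 C; B/G FRET substrate 2 h RT; then CellTiter-Glo 30 min RT, luminescence.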

[3] = qHTS assay to identify small molecule agonists of the farnesoid-X-receptor (FXR) signaling pathway - cell viability counter screen (AID 743218); conditions: FXR-bla HEK293T viability, CellTiter-Glo luminescence, 16 h; series mostly up to 62.6 µM; also: nearly all actives have a fitted effect of over 45% in size; also: potency is read from the fitted curve at half-maximal effect
In short: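 In GeneBLAzer FXR-UAS-bla HEK 293T cells, compounds act for 16 h at 37 C. Cell viability is then scored in the reporter wells by CellTiter-Glo, 30 min at RT, luminescence.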

[4] = qHTS assay to identify small molecule antagonists of the farnesoid-X-receptor (FXR) signaling pathway - cell viability counter screen (AID 743221; active = well fitted cell-killing curve with a large enough effect in the repeat runs, not every such curve was filed as active; also: nearly all actives have a fitted effect of over 50% in size; also: potency is read from the fitted curve at half-maximal effect); conditions: FXR-bla HEK293T viability, CellTiter-Glo luminescence, 16 h; series mostly up to 62.6 µM
In short: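 GeneBLAzer FXR-UAS-bla HEK 293T cells, compound plus chenodeoxycholic acid (50 uM final), 16 h at 37 C. CellTiter-Glo added to the same wells after the beta-lactamase read; luminescence read after 30 min at room temperature as viability.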

[5] = target: Vitamin D3 receptor (Homo sapiens) (UniProt P11473); test: qHTS assay to identify small molecule agonists of the vitamin D receptor (VDR) signaling pathway (AID 743222; calls by dose curve); conditions: HEK293T VDR-UAS-bla, beta-lactamase FRET ratio, 16 h; series mostly up to 63.5 µM
Chain of Vitamin D3 receptor (Homo sapiens) (P11473 whole entry, looked up): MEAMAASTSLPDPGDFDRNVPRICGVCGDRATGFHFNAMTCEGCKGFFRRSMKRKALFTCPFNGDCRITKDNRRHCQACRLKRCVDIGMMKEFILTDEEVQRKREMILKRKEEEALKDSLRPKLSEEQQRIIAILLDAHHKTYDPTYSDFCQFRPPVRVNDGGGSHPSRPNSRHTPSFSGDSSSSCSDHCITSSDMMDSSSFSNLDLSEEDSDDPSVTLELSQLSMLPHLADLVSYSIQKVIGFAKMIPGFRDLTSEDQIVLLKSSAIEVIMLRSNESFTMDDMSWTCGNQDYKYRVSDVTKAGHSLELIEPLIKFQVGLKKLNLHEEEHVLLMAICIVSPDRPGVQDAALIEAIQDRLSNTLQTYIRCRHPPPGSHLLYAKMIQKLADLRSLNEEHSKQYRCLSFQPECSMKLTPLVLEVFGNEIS
In short: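 Agonist activity measured in VDR-bla reporter cells. Exposure 16 h, 37C, 5% CO2; detection by B/G FRET substrate, 2 h RT.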

[6] = qHTS assay to identify small molecule agonists of the vitamin D receptor (VDR) signaling pathway - cell viability counter screen (AID 743224); conditions: VDR-bla HEK293T viability, CellTiter-Glo luminescence, 16 h; series mostly up to 62.6 µM; also: nearly all actives have a fitted effect of over 50% in size
In short: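 VDR-bla cell line, quantitative HTS format; 16 h compound incubation (37C, 5% CO2); ATP-based CellTiter-Glo luminescence measured in the reporter assay wells.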

[7] = qHTS assay to identify small molecule antagonists of the vitamin D receptor (VDR) signaling pathway - cell viability counter screen (AID 743225); conditions: VDR-bla HEK293T viability, CellTiter-Glo luminescence, 16 h; series mostly up to 61 µM; also: nearly all actives have a fitted effect of over 50% in size; also: potency is read from the fitted curve at half-maximal effect
In short: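 VDR-UAS-bla HEK 293T cells were plated and incubated 4 h at 37C, then dosed with compound plus 3 nM (final) 1-alpha,25-dihydroxyvitamin D3 for 16 h. After the 2 h beta-lactamase read, viability in the same wells was read as CellTiter-Glo luminescence after 30 min at room temperature.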

[8] = qHTS assay to identify small molecule agonists of the endoplasmic reticulum stress response signaling pathway (AID 1159516; active = well fitted activation curve with a large enough effect in the signal ratio in the repeat runs, not every such curve was filed as active; the % refers to the signal ratio); conditions: ESRE-bla HeLa, ER stress beta-lactamase reporter, 5 h; series mostly up to 61 µM
In short: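 ER stress element reporter (bla) in HeLa. 1,500 cells/well, overnight attachment; 5 hr compound; 2 hr RT substrate; dual-emission fluorescence.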

[9] = qHTS assay to identify small molecule agonists of the endoplasmic reticulum stress response signaling pathway - cell viability counter screen (AID 1159517; calls by dose curve; also: nearly all actives have a fitted effect of over 50% in size; also: potency is read from the fitted curve at half-maximal effect); conditions: ESRE-bla HeLa viability, CellTiter-Glo luminescence, 5 h; series mostly up to 61 µM
In short: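 Counter-screen wells were identical to the reporter wells. Cells were plated at 1,500 per well and dosed for 5 hr, then read for luminescence 30 min after CellTiter-Glo addition.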

[10] = qHTS assay to identify small molecule antagonists of the retinoid-related orphan receptor gamma (ROR-gamma) signaling pathway - cell viability counter screen (AID 1159520); conditions: Tet-on RORgamma CHO cells viability, ATP luminescence, 16 h; series mostly up to 92.4 µM; also: nearly all actives have a fitted effect of over 50% in size; also: potency is read from the fitted curve at half-maximal effect
In short: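 Tet-on ROR gamma CHO cells were given compounds for 2 hr, then doxycycline hyclate at 1 uM final, and incubated 16 hr at 37 C. Viability was measured as ATP content by CellTiter-Glo luminescence.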

[11] = target: Nuclear receptor ROR-gamma (Homo sapiens) (UniProt P51449); test: qHTS assay to identify small molecule antagonists of the retinoid-related orphan receptor gamma (ROR-gamma) signaling pathway (AID 1159521; also: nearly all actives have a fitted effect of over 50% in size; also: potency is read from the fitted curve at half-maximal effect); conditions: Tet-on RORgamma CHO cells, RORE-luciferase, 16 h; series mostly up to 92.4 µM
In short: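 Tet-on ROR-gamma CHO cells with ROR response element-luciferase reporter; compounds added 2 hr before 1 uM doxycycline induction, then 16 hr at 37 C. Antagonism scored as decreased ONE-Glo luminescence.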

[12] = qHTS assay to identify small molecule agonists of the AP-1 signaling pathway - cell viability counter screen (AID 1159525; calls by dose curve; also: nearly all actives have a fitted effect of over 55% in size; also: potency is read from the fitted curve at half-maximal effect); conditions: ME-180 AP-1-bla cells viability, ATP luminescence, 5 h; series mostly up to 76.8 µM
In short: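 AP-1-bla ME-180 cells in Opti-MEM with 0.5% dialyzed FBS, compound exposure 5 h at 37 C in 15-point titration. Viability read in the same wells as ATP content by CellTiter-Glo luminescence, normalised to tetra-n-octylammonium bromide and DMSO controls.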

[13] = qHTS assay to identify small molecule agonists of the AP-1 signaling pathway (AID 1159526; calls by dose curve); conditions: ME-180 (cervical carcinoma) AP-1-bla reporter, beta-lactamase FRET ratio, 5 h; series mostly up to 76.8 µM
[14] = target: Retinoic acid receptor RXR-alpha (Homo sapiens) (UniProt P19793); test: qHTS assay to identify small molecule agonists of the RXR signaling pathway (AID 1159527; calls by dose curve; also: nearly all actives have a fitted effect of over 35% in size); conditions: HEK293T RXRa-UAS-bla, beta-lactamase ratio, 16 h; series mostly up to 76.8 µM
Chain of Retinoic acid receptor RXR-alpha (Homo sapiens) (P19793 whole entry, looked up): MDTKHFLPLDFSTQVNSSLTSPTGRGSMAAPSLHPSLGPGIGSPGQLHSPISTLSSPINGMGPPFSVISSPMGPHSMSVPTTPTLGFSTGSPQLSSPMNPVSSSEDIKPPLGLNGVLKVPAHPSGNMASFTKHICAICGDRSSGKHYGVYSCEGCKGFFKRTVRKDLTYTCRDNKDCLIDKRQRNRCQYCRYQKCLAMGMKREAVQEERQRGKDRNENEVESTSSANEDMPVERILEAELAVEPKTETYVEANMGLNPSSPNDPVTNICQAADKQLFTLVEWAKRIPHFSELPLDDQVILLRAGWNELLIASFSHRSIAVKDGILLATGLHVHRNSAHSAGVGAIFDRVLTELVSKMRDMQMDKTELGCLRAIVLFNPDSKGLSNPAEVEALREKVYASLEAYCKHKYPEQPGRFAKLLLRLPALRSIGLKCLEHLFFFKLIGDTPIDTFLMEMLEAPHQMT
In short: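 GeneBLAzer RXR-alpha-UAS-bla HEK 293T cells in 2% charcoal-stripped FBS medium were exposed to compounds for 16 hr at 37 C in agonist mode. Beta-lactamase reporter read as 460/530 nm FRET ratio after 2 hr substrate loading.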

[15] = target: Bile acid receptor (Homo sapiens) (UniProt Q96RI1); test: qHTS assay to identify small molecule agonists of the farnesoid-X-receptor (FXR) signaling pathway (AID 743220; active = well fitted activation curve with a large enough effect in the signal ratio in the repeat runs, not every such curve was filed as active; the % refers to the signal ratio; also: potency is read from the fitted curve at half-maximal effect); conditions: HEK293T FXR-UAS-bla, beta-lactamase FRET ratio, 16 h; series mostly up to 62.6 µM
Chain of Bile acid receptor (Homo sapiens) (Q96RI1 whole entry, looked up): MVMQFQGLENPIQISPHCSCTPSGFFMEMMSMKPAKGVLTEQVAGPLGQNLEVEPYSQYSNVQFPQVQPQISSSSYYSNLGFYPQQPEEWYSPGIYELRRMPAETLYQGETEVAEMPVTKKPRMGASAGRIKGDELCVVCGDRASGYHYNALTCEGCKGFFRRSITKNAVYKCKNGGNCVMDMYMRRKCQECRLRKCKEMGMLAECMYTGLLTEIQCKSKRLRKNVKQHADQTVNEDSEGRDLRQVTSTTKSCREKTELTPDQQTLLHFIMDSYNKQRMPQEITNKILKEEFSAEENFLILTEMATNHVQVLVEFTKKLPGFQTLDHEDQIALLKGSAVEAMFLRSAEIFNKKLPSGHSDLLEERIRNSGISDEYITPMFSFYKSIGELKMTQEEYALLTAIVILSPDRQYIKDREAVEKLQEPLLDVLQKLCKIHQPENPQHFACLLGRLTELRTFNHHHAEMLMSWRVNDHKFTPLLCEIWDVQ
In short: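 Beta-lactamase reporter under UAS control in GeneBLAzer FXR HEK 293T cells (5000/well) measured with LiveBLAzer FRET substrate after 2 h at room temperature. Compound exposure lasted 16 h at 37C.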

[16] = target: Vitamin D3 receptor (Homo sapiens) (UniProt P11473); test: qHTS assay to identify small molecule antagonists of the vitamin D receptor (VDR) signaling pathway (AID 743223; active = well fitted inhibition curve with a large enough effect in the signal ratio in the repeat runs, not every such curve was filed as active; the % refers to the signal ratio); conditions: VDR-UAS-bla HEK293T, beta-lactamase FRET ratio, 16 h; series mostly up to 61 µM
In short: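 VDR-bla cells were treated with compound plus 3 nM final 1alpha,25-dihydroxyvitamin D3 for 16 h at 37C. Beta-lactamase reporter read by B/G FRET substrate fluorescence after 2 h at room temperature. qHTS format.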

[17] = target: Peroxisome proliferator-activated receptor delta (Homo sapiens) (UniProt Q03181); test: qHTS assay to identify small molecule agonists of the peroxisome proliferator-activated receptor delta (PPARd) signaling pathway (AID 743212; calls by dose curve); conditions: HEK293H PPARd-UAS-bla, beta-lactamase FRET ratio, 17 h; series mostly up to 62.6 µM
Chain of Peroxisome proliferator-activated receptor delta (Homo sapiens) (Q03181 whole entry, looked up): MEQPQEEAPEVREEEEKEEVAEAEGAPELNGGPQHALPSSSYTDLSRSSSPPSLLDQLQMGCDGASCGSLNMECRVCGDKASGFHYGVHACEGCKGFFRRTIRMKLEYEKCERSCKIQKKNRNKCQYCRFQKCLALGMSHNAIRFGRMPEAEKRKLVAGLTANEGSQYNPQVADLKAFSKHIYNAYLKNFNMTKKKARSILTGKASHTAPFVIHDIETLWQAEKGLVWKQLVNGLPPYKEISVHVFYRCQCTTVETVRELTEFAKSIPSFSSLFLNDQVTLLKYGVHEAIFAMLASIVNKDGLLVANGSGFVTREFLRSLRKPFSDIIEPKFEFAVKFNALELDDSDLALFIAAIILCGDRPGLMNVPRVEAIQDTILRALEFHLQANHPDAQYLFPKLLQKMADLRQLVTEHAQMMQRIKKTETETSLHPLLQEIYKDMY
In short: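 Quantitative high-throughput agonist screen in a HEK293H beta-lactamase reporter line under UAS control. Compounds in DMSO, at 37 C. Fluorescence read after 2 h with FRET substrate at room temperature.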

[18] = target: Peroxisome proliferator-activated receptor delta (Homo sapiens) (UniProt Q03181); test: qHTS assay to identify small molecule antagonists of the peroxisome proliferator-activated receptor delta (PPARd) signaling pathway (AID 743215; active = well fitted inhibition curve with a large enough effect in the signal ratio in the repeat runs, not every such curve was filed as active; the % refers to the signal ratio;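 also: cells stimulated with agonist L165041 at 300 nM final during compound exposure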); conditions: HEK293H PPARd-UAS-bla, beta-lactamase FRET ratio, antagonist, 17 h; series mostly up to 62 µM
In short: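 Antagonist-mode beta-lactamase reporter screen: HEK293H cells with UAS-bla under PPARd control, stimulated by 300 nM L165041 (final) alongside test compound for 17 h at 37 C, then FRET fluorescence after 2 h substrate incubation.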

Row | Compound | Potency [1] | Potency [2] | Potency [3] | Potency [4] | Potency [5] | Potency [6] | Potency [7] | outcome [8] | Potency [9] | Potency [10] | Potency [11] | Potency [12] | Potency [13] | Potency [14] | Potency [15] | Potency [16] | Potency [17] | Potency [18]
1 | CCC(CO)(CO)COCC(CC)(CO)CO | inactive | inactive | inactive | inactive | inactive | inactive | inactive | inactive | inactive | inactive | inactive | inactive | inactive | inactive | – | – | – | –
2 | Nc1ccc(O)cc1 | inactive | – | 25.5 µM (active) and inactive | inactive | – | – | inactive | inactive | inactive | 63.5 µM (active) and inactive | 31.8 µM (active) and inactive | 32.1 µM (active) and inactive | inactive | inactive | 20.3 µM (active) and inactive | inactive | – | –
3 | O=C(Cl)c1cccc(C(=O)Cl)c1 | inactive | – | inactive | inactive | inactive | inactive | inactive | inactive | inactive | inactive | inactive | inactive | inactive | inactive | – | – | inactive | inactive
4 | Oc1c(Cl)cc(Cl)c(Cl)c1Cc1c(O)c(Cl)cc(Cl)c1Cl | 27.5 µM (active) and 13.3 µM (active) | 38.8 µM (active) and 24.5 µM (active) | 21.8 µM (active) and 24.5 µM (active) | 48.9 µM (active) | – | – | 54.8 µM (active) and 27.5 µM (active) and 9.52 µM (active) | – | 17.3 µM (active) and 49 µM (active) | 1.53 µM (active) and 1.93 µM (active) and 1.68 µM (active) | 966 nM (active) and 1.37 µM (active) and 841 nM (active) | 27.5 µM (active) | – | – | inactive | – | – | –
5 | Clc1ccc2c(c1)C(N1CCNCC1)=Nc1ccccc1O2 | 27.5 µM (active) and 26.6 µM (active) | 2.19 µM (active) and inactive | 38.9 µM (active) | inactive | – | – | 49 µM (active) and inactive | – | inactive | inactive | inactive | inactive | – | inactive | – | – | inactive | inactive
6 | NCCCCCC(=O)O | inactive | – | inactive | inactive | inactive | inactive | inactive | inactive | inactive | inactive | – | inactive | inactive | inactive | inactive | – | – | –
7 | c1cc(C(c2ccc(OCC3CO3)cc2)C(c2ccc(OCC3CO3)cc2)c2ccc(OCC3CO3)cc2)ccc1OCC1CO1 (stereo not given) | inactive | inactive | – | inactive | – | inactive | inactive | – | inactive | inactive | – | inactive | – | – | – | – | – | –
